Results taken from PubChem BioAssay AID1210 (NMMLSC, 2008).
Calls of active or inactive are those of the source.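 Rule for the calls: active = blocks over 70% of labeled estradiol binding at 10 µM, or over a set limit at 100 nM; inactive = the rest.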

Target: Estrogen receptor beta (Homo sapiens) (UniProt Q92731)
Test: ERbeta ligand binders by competition, primary screen, cell-based, Cos7 ERbeta-GFP, flow cytometry (AID 1210);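 note: 0% = DMSO vehicle wells and 100% = complete loss of labeled estradiol signal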
Conditions: fluorescent estrogen binding, at 10 µM, active compounds read high

Sequence of Estrogen receptor beta (Homo sapiens) (Q92731 whole entry, looked up): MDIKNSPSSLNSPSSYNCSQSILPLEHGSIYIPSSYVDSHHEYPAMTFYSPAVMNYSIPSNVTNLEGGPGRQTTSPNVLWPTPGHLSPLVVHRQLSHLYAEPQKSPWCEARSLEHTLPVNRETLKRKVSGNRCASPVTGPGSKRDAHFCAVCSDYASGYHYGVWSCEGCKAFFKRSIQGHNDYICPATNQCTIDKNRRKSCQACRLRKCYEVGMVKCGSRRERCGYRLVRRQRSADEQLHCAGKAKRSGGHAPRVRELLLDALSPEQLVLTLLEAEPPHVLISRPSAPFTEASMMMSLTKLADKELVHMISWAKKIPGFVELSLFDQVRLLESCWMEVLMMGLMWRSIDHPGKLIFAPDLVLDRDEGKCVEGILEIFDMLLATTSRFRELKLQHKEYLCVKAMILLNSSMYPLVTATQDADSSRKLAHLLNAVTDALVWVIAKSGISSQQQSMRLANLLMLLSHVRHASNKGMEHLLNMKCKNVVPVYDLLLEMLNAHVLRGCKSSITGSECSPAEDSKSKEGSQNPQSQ

Row | SMILES | inhibition
1 | COc1ccc(NC(=O)CSc2nc3ccccc3c3nc4ccccc4n23)cc1 | 38% (inactive)
2 | O=C(CSc1nc(C2CCCCC2)n(-c2ccccc2)n1)NCC(F)(F)F | 0% (inactive)
3 | Cc1ccc(Nc2nnc(SCC(=O)NCc3ccco3)s2)cc1 | 18% (inactive)
4 | Cc1cc(Cl)ccc1OCC(=O)OC(C)C(=O)N(C)C (stereo unspecified) | 35% (inactive)
5 | CC1(C)N=C(N)N=C(N)N1c1ccc(C(=O)O)cc1 | 22% (inactive)
6 | O=S(=O)(/N=C(/Sc1ccccc1)c1ccccc1)c1ccccc1 | 32% (inactive)
7 | O=C(c1cc2sccc2n1Cc1ccccc1)N1CCc2ccccc21 | 42% (inactive)
8 | Cc1c(C(=O)OCc2ccccc2)[nH]c2c1C(=O)CC(c1ccco1)C2 (stereo unspecified) | 45% (inactive)
9 | CCc1ccc(Nc2nc(N)nc(CSc3nnnn3-c3ccccc3)n2)cc1 | 67% (inactive)
10 | COc1cc2c(cc1OC)C(Cc1ccc(O)cc1)N(C)CC2 (stereo unspecified) | 56% (inactive)
11 | COc1ccc(OC)c(/C=N/c2oc(-c3ccco3)c(-c3ccco3)c2C#N)c1 | 31% (inactive)
12 | COc1cc(NC(=O)c2cccs2)c(C(=O)OCC(=O)NC(=O)NCc2ccccc2)cc1OC | 8% (inactive)
13 | CC(O)C1CCC2C3CC[C@H]4CC(O)CCC4(C)C3CC3(OCCO3)C12C (stereo partly specified) | 18% (inactive)
14 | O=C1Nc2ccccc2SC(c2ccccc2)C1O (stereo unspecified) | 56% (inactive)
15 | O=C(CSc1nnnn1-c1ccccc1)Nc1nsc(-c2ccc(Cl)cc2)n1 | 36% (inactive)
16 | COc1ccc(NC(=O)C(NC(=O)c2ccc(=O)[nH]c2)c2ccc(C)cc2)cc1 (stereo unspecified) | 52% (inactive)
